# Screens deposited in PubChem BioAssay by several laboratories.
# MITF TRPM1 inh = reduces MITF-dependent TRPM1 promoter luciferase signal | SK-MEL-5 TRPM1 promoter luciferase, 24 h | inhibition, % at 12.5 µM | 0.83% of 330,000 active | AID 488899;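 active = mean inhibition across replicates of 60% or more, whatever share of single replicates reaches that level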
# 697 NFkB inh = inhibitors of the PMA/ionomycin-induced NF-kB reporter in 697 B cells; 697 B-cell NF-kB luciferase reporter, 16 h; inhibition, % at 4 µM; 0.33% of 330,000 active; AID 435022; in the data active = inhibition above about 35%
# LMP1 NFkB inh = Epstein-Barr LMP1 NF-kappaB reporter inhibition; LMP1-induced NF-kappaB luciferase reporter cells, luminescence; inhibition, % at 12.5 µM; 0.69% of 350,000 active; AID 504558; in the data active = inhibition above about 41%;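 also: 0% = neutral control wells and 100% = reference inhibitor control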
# Gli-Sufu block = blocks Gli-Sufu signaling in a luciferase reporter. inhibition, % at 5 µM. Sufu-KO-LIGHT fibroblasts, Gli luciferase reporter luminescence. AID 588413. 0.74% of 340,000 active;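 active = inhibition above about 55%, limit read from the data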;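 also: 0% = DMSO-treated cells and 100% = wells with medium but no cells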
# Jurkat NFkB inh = inhibitors of the PMA/ionomycin-induced NF-kB reporter in Jurkat cells | PMA/ionomycin-induced NF-kB luciferase reporter, luminescence | inhibition, % at 4 µM | 0.53% of 330,000 active; in the data active = inhibition above about 50%
# Shn3 inh set2 = reduces Shn3 3'UTR luciferase signal in osteoblasts. Clone20 osteoblast Shn3 3'UTR firefly luciferase, 24 h. inhibition, % at 12.5 µM. 0.52% of 360,000 active. AID 588674;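 active = mean inhibition of at least 75% with every replicate also reaching 75%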;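 also: 0% = median of neutral control wells and 100% = pilot-screen positive control compound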
# * = called active by the depositor; . = no result given. Rows were chosen to be rich in hits. Some 2.3% of all compounds tested hit in one or more screens of this group.
SMILES,MITF TRPM1 inh,697 NFkB inh,LMP1 NFkB inh,Gli-Sufu block,Jurkat NFkB inh,Shn3 inh set2
COc1cccc(OCc2nnc(SCC(=O)OC3CCCCC3)n2C)c1,-1,-2,-16,-12,-5,4
Nc1c(N(CCC2=CCCCC2)C(=O)COc2ccc(F)cc2Cl)c(=O)[nH]c(=O)n1Cc1ccccc1,97*,.,6,9,.,78
CNC(=O)C1=C(C)Nc2nc3ccccc3n2C1c1cccc(OC)c1 (configuration not stated),-1,10,-8,3,-11,-26
COc1ccc(C(O)c2ncc(-c3cccc(OC)c3)[nH]2)cc1 (configuration not stated),.,.,.,.,.,-30
N=C1S/C(=C\c2ccccc2F)C(=O)N1c1ccc(F)cc1,-13,-18,7,-12,-21,4
CCOC(=O)c1c(-c2ccccc2)oc2ccc(OCC)cc12,-2,14,-6,8,-9,9
CCN(c1ccc(N=Cc2c(O)n(Cc3ccc(OC)cc3)c(=O)c3ccccc23)cc1)C(C)C,0,.,-1,4,.,-24
CN(C)S(=O)(=O)c1ccc2oc(SCC(=O)c3c(N)n(C4CC4)c(=O)[nH]c3=O)nc2c1,-11,-18,11,-2,7,12
O=C(Nc1nc(-c2ccccn2)cs1)c1ccc(Br)s1,22,-7,87*,82*,27,93*
Cc1ccc(NC(=O)C(C)Sc2nnc(C)n2C2CC2)cc1S(=O)(=O)N1CCOCC1 (configuration not stated),1,-1,-1,-4,2,-5
CCc1nc(N)nc(N)c1-c1ccc(Cl)c([N+](=O)[O-])c1,30,.,32,37,.,47
O=C(/C=C/Nc1cccc(C(F)(F)F)c1)C(F)(F)F,-3,-5,65*,3,-11,-19
CCOC(=O)N1CCC(N(CCN(C)C)C(=S)Nc2ccccc2Cl)CC1,-8,-3,-1,-1,-8,4
O=C(Nc1ccc(Cc2ccncc2)cc1)c1ccc([N+](=O)[O-])o1,45,17,-25,-4,-5,98*
COc1cccc(CNC(=O)COC(=O)c2cc([N+](=O)[O-])ccc2N2CCCC2)c1,9,17,71*,13,-5,4
CCN1CCN(Cc2ccc(NC(=O)c3ccc(C)c(NC(=O)c4ccno4)c3)cc2C(F)(F)F)CC1,-6,8,47*,31,19,18
CN(CC(=O)Nc1cccnc1)S(=O)(=O)c1ccc(Br)cc1,2,-9,50*,-6,0,0
O=C(CSc1nnnn1-c1ccccc1)Nc1nsc(-c2ccc(Cl)cc2)n1,5,11,76*,-7,-3,53
COc1ccc(-c2cc(=O)c3cc(O)ccc3o2)cc1,.,-186,-59,-131,-130,-66
Cc1ccc(NC(=O)c2cc(N3C(=O)C=CC3=O)ccc2N2CCOCC2)cc1Cl,78*,.,1,-12,.,76
CCCSc1nc2sc3c(c2c(=O)[nH]1)CC(C)(CC)OC3 (configuration not stated),-2,1,-6,21,-9,-12
Cc1cccn2c(=O)c(/C=N/O)c(N3CCCCC3)nc12,6,-2,-5,6,-9,10
Cn1c(/C=N/NC(=O)c2ccccc2Br)nc2ccccc21,3,16,7,15,5,14
CC[C@@H](C)[C@H](CNC)NC[C@@H](Cc1cccc2ccccc12)NCCc1cccc(C(F)(F)F)c1,98*,9,-6,14,25,97*
O=C(Nc1cccc(N2C(=O)C=CC2=O)c1)c1cccs1,73*,-52,-1,.,-23,22
Cc1ccc(NC(=O)C2(C)CCN2C(C)C)cc1C (configuration not stated),.,.,.,.,.,4
c1ccc(-c2cc(-c3nc(-c4ccccn4)no3)c3ccccc3n2)cc1,-10,11,12,-5,15,28
Cc1ccc(C(=O)Nc2nnc(-c3ccc(C(C)(C)C)cc3)s2)cc1,-11,-29,57*,-14,-4,-18
CCOC(=O)NCc1ccccc1,4,-5,84*,3,-4,-15
Cc1ccc(CN2C(=O)CCC2C(=O)NCCCN2CCC(C)CC2)cc1 (configuration not stated),-6,.,50*,24,.,-66
